PubChem BioAssay AID1851 (National Center for Advancing Translational Sciences (NCATS), 2009)
Hit rate of the full screen: of about 16,000 compounds, about 5,700 (36%) were called active. Not shown: some 24% with an inconclusive outcome. The call rests on the fitted dose curve; in most records, active means well fitted curve in the direction sought with a large enough effect; inconclusive means small, poorly fitted or top-dose-only effect, or effect the other way; inactive means no such curve, though single readings can be large or run the other way. The list shows a part of the results.

Target: Cytochrome P450 1A2 (Homo sapiens) (UniProt P05177)
Assay: Cytochrome panel assay with activity outcomes
Conditions: recombinant CYP, pro-luciferin dealkylation, luminescence, p450-cyp1a2; series mostly up to 57.1 µM; activity, negative = inhibition: at the top concentration
On the % scale 0 is the no-effect control and ±100 the full control effect.

Cytochrome P450 1A2 (Homo sapiens), sequence (P05177 whole entry, looked up): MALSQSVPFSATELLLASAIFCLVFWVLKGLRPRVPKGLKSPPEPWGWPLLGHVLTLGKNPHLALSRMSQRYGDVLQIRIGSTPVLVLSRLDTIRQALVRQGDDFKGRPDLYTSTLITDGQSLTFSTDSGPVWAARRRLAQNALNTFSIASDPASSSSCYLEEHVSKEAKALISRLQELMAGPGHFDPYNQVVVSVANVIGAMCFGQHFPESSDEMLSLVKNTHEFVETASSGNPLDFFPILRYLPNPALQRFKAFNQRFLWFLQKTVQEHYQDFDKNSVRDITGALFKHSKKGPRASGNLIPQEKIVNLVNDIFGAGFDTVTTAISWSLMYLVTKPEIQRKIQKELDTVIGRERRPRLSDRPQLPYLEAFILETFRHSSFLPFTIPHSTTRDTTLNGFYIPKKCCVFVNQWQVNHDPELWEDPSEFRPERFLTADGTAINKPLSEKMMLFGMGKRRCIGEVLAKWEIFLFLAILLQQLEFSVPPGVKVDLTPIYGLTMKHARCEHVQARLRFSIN

Row | Compound | activity, negative = inhibition | AC50
1 | Cc1ccc(OCCNC(=O)c2cncc(Br)c2)cc1C | – | 14.1 µM (active)
2 | Cc1nn2c3c(cnc2c1-c1ccccc1)C(=O)CC(c1ccccc1)C3 (stereo unspecified) | – | 3.16 µM (active)
3 | Clc1ccc(C=Nc2ccc3c(c2)Cc2ccccc2-3)c(Cl)c1 | – | 0.794 µM (active)
4 | CC(C)(C)Cn1nc(-c2ccc(Cl)cc2)c2c(N)ncnc21 | – | 0.158 µM (active)
5 | Cc1nc(N2CCOCC2)nc(N2CCN(c3ccccc3)CC2)c1[N+](=O)[O-] | – | 7.08 µM (active)
6 | Cc1cc(C)c2nc3c(c([C@H](O)[C@@H]4CCCCN4)c2c1)CC/C3=C/c1ccc(Cl)cc1 | -20.6% [at 11.4 µM] (inactive) | –
7 | COc1ccccc1N1CCN(CCN(C(=O)C2CCCCC2)c2ccccn2)CC1 | -4.46% (inactive) | –
8 | COC(=O)C/C=C\[C@@H](C)[C@@H](/C=N\O[C@@H]1O[C@H](COC(C)=O)[C@H](OC(C)=O)[C@H](OC(C)=O)[C@H]1OC(C)=O)OC | 8.95% [at 11.4 µM] (inactive) | –
9 | C=CCSC1=Nc2sccc2C2=NC(=O)CN12 | – | 1.78 µM (active)
10 | Cc1cccc(C2NC(=O)c3c(sc(C)c3C)N2)c1O (stereo unspecified) | – | 3.55 µM (active)
11 | CC(=O)Nc1ccc(NC2=Nc3ccccc3N3C2=Nc2c(c(C)nn2-c2ccccc2)C3c2ccccc2)cc1 (stereo unspecified) | 4.37% (inactive) | –
12 | Nc1ccc(S(=O)(=O)Nc2ncccn2)cc1 | -0.15% [at 25.6 µM] (inactive) | –
13 | CCCC[C@H]1C[C@@H]1[C@@H]1N(P(=O)(c2ccccc2)c2ccccc2)C[C@@](O)(c2ccccc2)CC12CC2 | -2% (inactive) | –
14 | COc1ccc2c(c1[N+](=O)[O-])CCC/C2=N/OC(=O)c1cccc2ccccc12 | – | 0.794 µM (active)
15 | CCc1nnc(NC(=O)C2CCN(C(=O)NC3CCCCC3)CC2)s1 | -6.52% (inactive) | –
16 | Cc1ccc(-c2nnc(-c3ccccc3S(=O)(=O)Cc3ccc(Cl)cc3)o2)cc1 | -27.6% (inactive) | –
17 | O=C(Cc1cccs1)N/N=C/C(Br)=C/c1ccccc1 | – | 5.01 µM (active)
18 | COc1ccc2cc3cc(C(=O)NCCN4CCN(c5ccccc5F)CC4)oc3nc2c1 | – | 15.8 µM (active)
19 | c1coc(CN2CCN(C(c3cccs3)c3nnnn3C3CCCC3)CC2)c1 (stereo unspecified) | -10.2% (inactive) | –
20 | CCCCOC(=O)Nc1ccc(C)c(Cl)c1 | – | 4.47 µM (active)
21 | COc1ccc2c(c1)CCc1sc(NC(=O)c3ccc(C)cc3)nc1-2 | – | 4.47 µM (active)

Row | Compound | activity, negative = inhibition | AC50
22 | COC(=O)Cc1c(C)nc2nc(NCc3ccccc3OC)[nH]n2c1=O | -20.2% (inactive) | –
23 | O=C(CN(CC1CCCO1)C(=O)CNS(=O)(=O)c1ccc(Cl)cc1)NCCc1ccccc1 (stereo unspecified) | -20.7% (inactive) | –
24 | CN(C)c1ccc(-c2nc(N(C)Cc3ccco3)c3ccccc3n2)cc1 | – | 0.631 µM (active)
25 | COc1ccc(-c2nnc3n2N=C(C)CS3)cc1 | – | 1.41 µM (active)
26 | COc1cc(/C=C2/C(=N)N3OC(C)=CC3=NC2=O)ccc1OCCOc1ccc(C)cc1 | -8.75% (inactive) | –
27 | O=c1cc(N2CCC(Cc3ccccc3)CC2)[nH]c(=O)n1C1CCCCC1 | -3.97% (inactive) | –
28 | O=C(O)c1cc(=O)[nH]c(SCc2ccccc2)n1 | -12% [at 11.4 µM] (inactive) | –
29 | Cc1nc(/N=C(\N)Nc2ccccc2)nc2ccccc12 | – | 5.01 µM (active)
30 | Cn1cccc1C(=O)N1CCC[C@@]2(CCN(c3ccncc3)C2)C1 | – | 12.6 µM (active)
31 | CN1CCc2cc(NC(=O)Nc3cccnc3)ccc21 | – | 0.0794 µM (active)
32 | CCS(=O)(=O)NCCc1cc2ccc(C)cc2[nH]c1=O | – | 20 µM (active)
33 | Cc1cc(/C=N/n2cnnc2)c(C)n1-c1ccc(OCc2ccccc2F)cc1 | – | 12.6 µM (active)
34 | Cc1ccc(CC(=O)N2CCN(c3cccc(C(F)(F)F)c3)CC2)cc1 | – | 31.6 µM (active)
35 | CCc1cc2c(nc1CC)CCN(CC/C(C)=N/O[C@@H](C)c1cc(-c3c(C)cc(C)cc3C)no1)C2 | -8.6% [at 11.4 µM] (inactive) | –
36 | COc1cc2nc(N3CCN(C(=O)OCc4ccccc4)[C@H](C(=O)NC(C)(C)C)C3)nc(N)c2cc1OC | -14.2% (inactive) | –
37 | CCOC(=O)N/N=C1/C[C@@H](O)[C@@H](O)[C@@H]2[C@@H]3C(=O)N(c4cccc(Oc5ccccc5)c4)C(=O)[C@H]3CC[C@@H]12 | -6.44% [at 11.4 µM] (inactive) | –
38 | O=C1C=C(NCCc2cc(Br)c(O)c(Br)c2)C(=O)c2ncccc21 | – | 3.16 µM (active)
39 | CC/C=C\CC[C@H](OC(=O)c1ccc(Br)cc1)C1=CCCCC1=O | 1.86% [at 11.4 µM] (inactive) | –
40 | Cc1cccc(C)c1NC(=O)C(c1ccc(Cl)cc1Cl)N1CCCCC1 (stereo unspecified) | -22.8% (inactive) | –
41 | COCCNc1nc(-c2ccc(C(=O)N(C)C)cc2)nc2ccccc12 | – | 20 µM (active)
42 | C/C(=N\NC(=O)c1cccc(F)c1)c1ccc(Br)s1 | – | 0.631 µM (active)

Row | Compound | activity, negative = inhibition | AC50
43 | COCCn1c(=O)c(CCc2ccccc2)nc2cncnc21 | – | 10 µM (active)
44 | CCOc1ccc(C(=O)Nc2ccccc2N2CCCC2)cc1 | – | 2.82 µM (active)
45 | CS(=O)(=O)N1CCN(c2ccc([N+](=O)[O-])c(NCc3ccccc3)c2)CC1 | – | 12.6 µM (active)
46 | CCOC(=O)c1c(C)c(C)n2c1NC(=O)C2 | – | 2 µM (active)
47 | NC(=O)CSc1nc2sc(-c3ccccc3)cc2c(=O)n1N | – | 5.01 µM (active)
48 | O=C(NCc1ccccc1)C(c1ccncc1)N(C(=O)c1csnn1)C1CC1 (stereo unspecified) | -5.19% (inactive) | –
49 | CC(C)C(NC(=O)C12CC3CC(CC(C3)C1)C2)C(=O)NC1=NCCS1 (stereo unspecified) | -16.5% (inactive) | –
50 | Cc1nc2cnc(Nc3ccccc3)nc2n(Cc2cccs2)c1=O | – | 1.58 µM (active)
51 | O=c1cc(CSc2nnc(-c3cccnc3)n2-c2ccccc2F)nc2sccn12 | -0.0564% (inactive) | –
52 | O=C(O)C1CC2(C1)CC(C(=O)O)C2 (stereo unspecified) | -6.34% [at 2.29 µM] (inactive) | –
53 | CC(C)(C)NC(=O)CSc1nnc(Cc2ccc3c(c2)OCO3)n1C1CCCCC1 | -16.8% (inactive) | –
54 | CN(C)CC[C@@H](c1ccccc1)c1ccccn1 | – | inactive
55 | O=[N+]([O-])c1cc(F)c(N2CCOCC2)cc1N1CCCCC1 | – | 1.26 µM (active)
56 | COc1ccccc1-c1cncnc1NCc1ccccc1 | – | 12.6 µM (active)
57 | O=S(=O)(c1ccccc1)N1CCC2(CCN(C(c3ccccc3)c3ccccc3)CC2)CC1 | -19.9% (inactive) | –
58 | Cc1ccc(-n2c(C)cc(/C=C(\C#N)C(=O)NCC3CCCO3)c2C)cc1 (stereo unspecified) | -16.2% (inactive) | –
59 | CC(C)CNC(=S)N1CCN(C)CC1 | -8.21% (inactive) | –
60 | Clc1ccccc1-c1nc(N2CCNCC2)c2ccccc2n1 | – | 2.51 µM (active)
61 | CS(=O)(=O)N1CCC2(CCN(Cc3nccs3)CC2)CC1 | -6.39% (inactive) | –
